Laboratory results taken from article PMC5540273 (PLoS ONE, 2017).

tested on: PRKD3; conditions: concentration: 1 μM, replicates: in singlicate; n = 1
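Note: KINOMEscan kinase panel screen.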

Point of comparison: CS(=O)(=O)CCNCc1nc(-c2ccc3ncnc(Nc4ccc(OCc5ccccc5)c(Cl)c4)c3c2)cs1.Cl [GW582764], “%Inh” value 100%. Against it:
- COc1cccc(C2=C(Nc3cc(Cl)c(O)c(Cl)c3)C(=O)NC2=O)c1 [SB-390767] — the same, 100%
- CN1c2ccc(-c3ccc(C(N)=O)cc3)cc2-c2[nH]ncc2S1(=O)=O — lower, 0%
- O=C(Nc1n[nH]c2nc(-c3ccco3)c(Br)cc12)C1CCN(Cc2ccccc2)C1.O=C(O)[C@H](O)[C@@H](O)C(=O)O (stereo not drawn) [SB-742034] — lower, 18%
- Cc1ccccc1-c1cc(-c2c[nH]nc2-c2ccccn2)ccn1 [GW680061] — the same, 100%
- O=C(Nc1n[nH]c2cc(-c3ccsc3)ccc12)C1CC1 [SB-732932] — lower, 0%
- Fc1ccc(-c2nc[nH]c2-c2ccncc2)cc1 [SB-217360] — lower, 0%
- CNCc1ccc2nc(NC(=O)c3ccc(C(C)(C)C)cc3)cn2c1 — lower, 12%
- Cc1ccc(NC(=O)Nc2ccc(Cl)cc2)cc1-c1ccc(C(=O)Nc2ccncc2)cc1 [GSK1398472] — lower, 35%
- CCCCc1nn2ncccc2c1-c1ccnc(NC2CC2)n1 [GW684374] — lower, 16%
- COc1ccc(-c2coc3ccc(-c4nnc(C)o4)cc23)cc1 — lower, 14%
- CC[C@@H]1CO[C@H](C(=O)Nc2ccccc2)CN1c1cc(-c2ccc3c(N)n[nH]c3c2)nc(NC)n1 [GSK2376236] — lower, 3%
- COc1ccc(Nc2nccc(NCCNC(=O)Nc3cc(C)ccc3C)n2)cc1 [GSK1379899] — lower, 11%
- CC(=O)c1c(C)c2cnc(Nc3ccn(C)n3)nc2n(C2CCCC2)c1=O — lower, 0%
- COc1ccc(Nc2nccc(N3CCC(NC(=O)C(C)c4ccc(Cl)cc4)CC3)n2)cc1 (stereo not drawn) [GSK1379812] — lower, 0%
- CC(C)c1cc(-c2ccc3c(N)n[nH]c3c2)nc(N)n1 [GSK2250882] — lower, 0%
- COC(=O)c1cccc(NC(=O)NC2CCN(c3ccnc(Nc4ccc(F)cc4)n3)C2)c1 (stereo not drawn) [GSK1379725] — lower, 0%
- Fc1ccc(-c2nc3n(c2-c2ccncc2)CCS3)cc1 [GI98581] — lower, 20%
- COc1nccc(-c2c(-c3ccc(F)cc3)ncn2CCCN2CCOCC2)n1 [SB-282852] — lower, 0%
- CNc1nc(-c2ccc3c(N)n[nH]c3c2)cc(N2C[C@@H](C(=O)Nc3ccccc3)CC[C@H]2C)n1 [GSK2298859] — lower, 0%
- O=C1NC(=O)C(c2ccc(Cl)cc2)=C1Nc1ccc(O)cc1 [SB-340867] — lower, 0%
- Cl.Cl.Cl.N#Cc1ccc(CCNc2nccc(-c3cccc(CN4CCNCC4)c3)n2)cc1 [GSK2137462] — lower, 0%
- Cc1nccc(-c2c(-c3ccc(F)cc3)ncn2CCCN2CCOCC2)n1.Cl [SB-282975] — lower, 7%
- Cc1ccc(NC(=O)Nc2ccccc2)cc1-c1ccc(C(=O)Nc2ccncc2)cc1 [GSK1398471] — lower, 3%
- Cn1cnc2c(N)ncnc21 [SKF-97623] — lower, 0%
- Cn1cncc1-c1cc2c(Nc3ccc(OCc4ccccc4)cc3)ncnc2cn1 [GW281179] — lower, 1%
- Nc1cccc(-c2ccc3c(N)n[nH]c3c2)n1 [GSK2192730] — lower, 8%
- Cc1c(Cn2c(C)c(C)n3c(=O)cc(N4CCOCC4)nc23)cccc1C(F)(F)F [GSK2328680] — lower, 8%
- Cc1ccc(-c2nc(Nc3ccncc3)c3ccccc3n2)s1 [GSK189015] — lower, 22%
- CCn1c(-c2c(N)noc2C)nc2cnccc21 [SB-737856] — lower, 0%
- CS(=O)(=O)CCNCc1nc(-c2ccc3ncnc(Nc4ccc5c(cnn5Cc5ccccc5)c4)c3c2)cs1.Cl.Cl [GW569716] — lower, 0%
- COc1ccc(Nc2nccc(-c3ccc(NC(=O)c4cc5cc(F)ccc5[nH]4)cc3)n2)cc1 [GSK1229496] — the same, 100%
- COc1cc2ncnc(Nc3cccc(Br)c3)c2cc1OC.Cl [GI230329] — lower, 0%
- COc1ccc(CSc2nnc(-c3ccc4nccn4c3)o2)cc1C(F)(F)F — lower, 1%
- CC(=O)c1cccc(NC(=O)NC2CCN(c3ccnc(Nc4ccc(F)cc4)n3)C2)c1 (stereo not drawn) [GSK1379710] — lower, 9%
- CCc1ccc(-c2ccc3c(c2)-c2n[nH]cc2S(=O)(=O)N3C)cc1 — lower, 0%

tested on: PRKG1; conditions: concentration: 1 μM, replicates: in singlicate; n = 1

Point of comparison: Fc1ccc(-c2nc[nH]c2-c2ccncc2)cc1 [SB-217360], “%Inh” value 18%. Against it:
- COc1cccc(C2=C(Nc3cc(Cl)c(O)c(Cl)c3)C(=O)NC2=O)c1 [SB-390767] — lower, 0%
- CN1c2ccc(-c3ccc(C(N)=O)cc3)cc2-c2[nH]ncc2S1(=O)=O — lower, 0%
- O=C(Nc1n[nH]c2nc(-c3ccco3)c(Br)cc12)C1CCN(Cc2ccccc2)C1.O=C(O)[C@H](O)[C@@H](O)C(=O)O (stereo not drawn) [SB-742034] — lower, 0%
- Cc1ccccc1-c1cc(-c2c[nH]nc2-c2ccccn2)ccn1 [GW680061] — lower, 0%
- O=C(Nc1n[nH]c2cc(-c3ccsc3)ccc12)C1CC1 [SB-732932] — lower, 0%
- CNCc1ccc2nc(NC(=O)c3ccc(C(C)(C)C)cc3)cn2c1 — lower, 0%
- Cc1ccc(NC(=O)Nc2ccc(Cl)cc2)cc1-c1ccc(C(=O)Nc2ccncc2)cc1 [GSK1398472] — lower, 8%
- CCCCc1nn2ncccc2c1-c1ccnc(NC2CC2)n1 [GW684374] — lower, 0%
- COc1ccc(-c2coc3ccc(-c4nnc(C)o4)cc23)cc1 — lower, 15%
- CS(=O)(=O)CCNCc1nc(-c2ccc3ncnc(Nc4ccc(OCc5ccccc5)c(Cl)c4)c3c2)cs1.Cl [GW582764] — lower, 0%
- CC[C@@H]1CO[C@H](C(=O)Nc2ccccc2)CN1c1cc(-c2ccc3c(N)n[nH]c3c2)nc(NC)n1 [GSK2376236] — lower, 13%
- COc1ccc(Nc2nccc(NCCNC(=O)Nc3cc(C)ccc3C)n2)cc1 [GSK1379899] — the same, 18%
- CC(=O)c1c(C)c2cnc(Nc3ccn(C)n3)nc2n(C2CCCC2)c1=O — lower, 0%
- COc1ccc(Nc2nccc(N3CCC(NC(=O)C(C)c4ccc(Cl)cc4)CC3)n2)cc1 (stereo not drawn) [GSK1379812] — lower, 2%
- CC(C)c1cc(-c2ccc3c(N)n[nH]c3c2)nc(N)n1 [GSK2250882] — higher, 24%
- COC(=O)c1cccc(NC(=O)NC2CCN(c3ccnc(Nc4ccc(F)cc4)n3)C2)c1 (stereo not drawn) [GSK1379725] — lower, 0%
- Fc1ccc(-c2nc3n(c2-c2ccncc2)CCS3)cc1 [GI98581] — higher, 39%
- COc1nccc(-c2c(-c3ccc(F)cc3)ncn2CCCN2CCOCC2)n1 [SB-282852] — lower, 10%
- CNc1nc(-c2ccc3c(N)n[nH]c3c2)cc(N2C[C@@H](C(=O)Nc3ccccc3)CC[C@H]2C)n1 [GSK2298859] — the same, 18%
- O=C1NC(=O)C(c2ccc(Cl)cc2)=C1Nc1ccc(O)cc1 [SB-340867] — lower, 0%
- Cl.Cl.Cl.N#Cc1ccc(CCNc2nccc(-c3cccc(CN4CCNCC4)c3)n2)cc1 [GSK2137462] — lower, 0%
- Cc1nccc(-c2c(-c3ccc(F)cc3)ncn2CCCN2CCOCC2)n1.Cl [SB-282975] — lower, 10%
- Cc1ccc(NC(=O)Nc2ccccc2)cc1-c1ccc(C(=O)Nc2ccncc2)cc1 [GSK1398471] — lower, 0%
- Cn1cnc2c(N)ncnc21 [SKF-97623] — lower, 6%
- Cn1cncc1-c1cc2c(Nc3ccc(OCc4ccccc4)cc3)ncnc2cn1 [GW281179] — lower, 8%
- Nc1cccc(-c2ccc3c(N)n[nH]c3c2)n1 [GSK2192730] — lower, 0%
- Cc1c(Cn2c(C)c(C)n3c(=O)cc(N4CCOCC4)nc23)cccc1C(F)(F)F [GSK2328680] — lower, 5%
- Cc1ccc(-c2nc(Nc3ccncc3)c3ccccc3n2)s1 [GSK189015] — lower, 12%
- CCn1c(-c2c(N)noc2C)nc2cnccc21 [SB-737856] — lower, 0%
- CS(=O)(=O)CCNCc1nc(-c2ccc3ncnc(Nc4ccc5c(cnn5Cc5ccccc5)c4)c3c2)cs1.Cl.Cl [GW569716] — lower, 0%
- COc1ccc(Nc2nccc(-c3ccc(NC(=O)c4cc5cc(F)ccc5[nH]4)cc3)n2)cc1 [GSK1229496] — lower, 0%
- COc1cc2ncnc(Nc3cccc(Br)c3)c2cc1OC.Cl [GI230329] — lower, 9%
- COc1ccc(CSc2nnc(-c3ccc4nccn4c3)o2)cc1C(F)(F)F — lower, 3%
- CC(=O)c1cccc(NC(=O)NC2CCN(c3ccnc(Nc4ccc(F)cc4)n3)C2)c1 (stereo not drawn) [GSK1379710] — lower, 0%
- CCc1ccc(-c2ccc3c(c2)-c2n[nH]cc2S(=O)(=O)N3C)cc1 — lower, 0%
